Results taken from the antibiotic and cytotoxicity screens of Wong et al. (2023).
The whole screen tested about 39,000 compounds, of which about 500 (1.3%) were called active. What follows is part of a selection rich in actives, with near analogues and random picks from the rest.

These molecules were tested on S. aureus RN4220 (assay: growth inhibition call (relative growth <= 0.2)). Conditions: 50 µM.
With `C[C@H](CO)N1C[C@H](C)[C@H](CN(C)C(=O)Nc2ccc(C(F)(F)F)cc2)OCc2cnnn2CCCC1=O` the growth inhibition call was “inactive”. With `CN(C)C1CCN(C(=O)c2cnc(-c3noc4cc(-c5ccccc5C(F)(F)F)ccc34)s2)CC1` the growth inhibition call was “active”. For `COc1ccc2c3c([nH]c2c1)[C@@H](CO)N(C[C@]13CCN(CC1)CC1CCCCC1)C(=O)Nc1cccc(c1)F`, the growth inhibition call was “active”. `Cc1ccc(S(=O)(=O)Nc2cccc3c2O[C@H](CN(C)Cc2ccc(C(F)(F)F)cc2)[C@H](C)CN([C@@H](C)CO)C3=O)cc1` was tested, and the growth inhibition call was “inactive”. `C[C@@H]1CCCCO[C@@H](CN(C)Cc2ccc(C(=O)Nc3ccccc3N)cc2)[C@@H](C)CN([C@H](C)CO)C(=O)c2cc(NC(=O)C3CCCCC3)ccc2O1` was tested, and the growth inhibition call was “inactive”. `Cc1ccc(S(=O)(=O)O)cc1.NC1CCN(c2nc3c(cc2F)c(=O)c(C(=O)O)cn3-c2ccc(F)cc2F)C1.O` (stereo not drawn) was tested, and the growth inhibition call was “inactive”. With `Cc1noc(C)c1S(=O)(=O)Nc1ccc2c(c1)CC(=O)N([C@@H](C)CO)C[C@H](C)[C@H](CN(C)Cc1ccc(C(=O)O)cc1)O2` the growth inhibition call was “inactive”. `CN(C)[C@@H]1C(=O)[C@@H](C(N)=O)C(=O)[C@@]2(O)C(=O)[C@@H]3C(=O)c4c(O)c(NC(=O)CN5CCCC5)cc(F)c4C[C@H]3C[C@@H]12` was tested, and the growth inhibition call was “active”. In the case of `O=C(C[C@H]1C[C@@H]2c3cc(NS(=O)(=O)c4ccc(F)cc4)ccc3O[C@@H]2[C@@H](CO)O1)NC1CCCCC1`, the growth inhibition call is reported as “inactive”. `C[C@@H]1CN([C@H](C)CO)C(=O)c2cc(C#Cc3ccccc3F)cnc2O[C@H]1CN(C)C(=O)C1CCOCC1` was tested, and the growth inhibition call was “inactive”. `CC1COC2=C1C(=O)C(=O)c1c2ccc2c1CCCC2(C)C` (stereo not drawn) was tested, and the growth inhibition call was “active”. `C[C@@H]1CN([C@H](C)CO)C(=O)c2cc(NC(=O)Nc3ccc4c(c3)OCO4)ccc2O[C@@H]1CN(C)Cc1ccc(C(F)(F)F)cc1` was tested, and the growth inhibition call was “inactive”. `O=C(Nc1nc(OCCN2CCCC2=O)cnc1-c1cc(Cl)cc(Cl)c1)c1cc2ccccc2s1` was tested, and the growth inhibition call was “inactive”. For `O=C(c1ccccc1F)N1CCNCC1`, the growth inhibition call was “inactive”. For `O=C(N[C@@H](c1ccc(-c2ccccc2)cc1)c1cnccn1)C1CCN(CCOc2ccc(F)cc2)CC1`, the growth inhibition call was “active”. For `CO/N=C(\C(=O)N[C@@H]1C(=O)N2C(C(=O)O)=C(C)CS[C@H]12)c1csc(N)n1`, the growth inhibition call was “active”. `Cn1c(=O)c2cc(S(=O)(=O)NCCC(=O)NC3CCCC3)ccc2n(C)c1=O` was tested, and the growth inhibition call was “inactive”. With `Cc1ccccc1C(OCCN(C)C)c1ccccc1.O=C(O)CC(O)(CC(=O)O)C(=O)O` (stereo not drawn) the growth inhibition call was “inactive”. In the case of `COc1c(C)cc(-c2cc3c(c(CCc4ccccc4)n2)[Si](C(C)C)(C(C)C)O[C@H]3c2ccccc2)cc1C`, the growth inhibition call is reported as “active”. `C[C@@H]1CN([C@H](C)CO)C(=O)c2cc(NC(=O)CCCN(C)C)ccc2O[C@H]1CN(C)S(=O)(=O)c1cccs1` was tested, and the growth inhibition call was “inactive”. With `O=S(=O)(Cc1ccccc1)Nn1cnnc1` the growth inhibition call was “inactive”. `C[C@@H]1CN([C@H](C)CO)C(=O)c2cc(NC(=O)Nc3ccc(C(F)(F)F)cc3)ccc2O[C@@H]1CN(C)Cc1ccccc1` was tested, and the growth inhibition call was “inactive”. In the case of `O=C(NCCN1CCOCC1)C(=O)NC[C@H]1OCCN1S(=O)(=O)c1ccc(F)cc1`, the growth inhibition call is reported as “inactive”.
